Data from PubChem BioAssay (NCATS).
Results filed as inconclusive are left out. Entries that show only a call come without a potency. Unmarked numbers belong to inactive results. The source made the active and inactive calls. Calls come from the whole dose curve; as a rule, active = well fitted cell-killing curve with a large enough effect; inconclusive = small, poorly fitted or top-dose-only effect; inactive = no such curve, though single readings can be large or run the other way.

assay: qHTS of pediatric cancer cell lines to identify multiple opportunities for drug repurposing: Primary screen for Rh30 cells (AID 1347107); settings: Rh30 rhabdomyosarcoma viability, CellTiter-Glo luminescence, 48 h; series mostly up to 46 µM; activity change, negative = cytotoxic: at the top concentration; note: nearly all actives have a fitted effect of over 75% in size
Text: Drug repurposing or repositioning has been offered as a strategy for drug development in oncology programs. This approach has special potential for childhood cancers and other rare or orphan diseases, where the expected return on new drug development has been a disincentive to pharmaceuticals.
In this project we exploit the poly-pharmacology of drugs to discover new indications via phenotypic screening of a panel of 19 well-characterized cell lines derived from solid tumors seen in children and adolescents. The goal is to identify approved drugs with previously unrecognized anticancer properties that has the potential to reveal new mechanisms and biological processes involved in carcinogenesis or drug resistance. We employed a titration-based paradigm (quantitative high-throughput screening or qHTS), where all compounds were tested at multiple concentrations for their effect on cell viability. Concentration-response curves (CRCs) were derived directly from the primary screen, and both potency and efficacy values were used to identify compounds with robust bioactivity profiles. We screened the NIH Chemical Genomics Center (NCGC) Pharmaceutical Collection (NPC) and Mechanism Interrogation Plate (MIPE) small molecule collections of approved and investigational compounds against these cell lines; and measured metabolically active cells after 48 hours of compound treatment as a proxy for cell viability.
Assay Submitter: Nathalia J. Martinez, National Center for Advancing Translational Sciences, National Institutes of Health, Rockville, MD, USA; email: natalia.martinez@nih.gov
[1] Shen, M et al. Quantitative high-throughput phenotypic screening of pediatric cancer cell lines identifies multiple opportunities for drug repurposing. Oncotarget 2017 Dec 19;9(4):4758-4772. PMID 29435139.
The cells were obtained from University of North Carolina (UNC), Pediatric Preclinical Testing Program (PPT), and Coriell Institute (CI).
qHTS cell viability assay:
Cells were assayed in growth media at a density of 500-1,000 cells/well. Five microliters of cells were dispensed into 1,536-well, white, solid-bottom, TC-treated plates (Greiner Bio One) using a multidrop dispenser and incubated at 37 degrees C, 5% CO2, under a humidified atmosphere for 5 hours. Twenty-three nanoliters of compounds and controls (neutral control DMSO or positive control bortezomib at final concentration of 2.3 µM) were subsequently transferred by Kalypsys pintool. For primary screens, the MIPE collection was tested at 11-point dilutions (final concentrations range from 0.78 nM to 46 µM) and the NPC collection at 8-point dilutions (final concentrations range from 0.59 nM to 46 µM). Compounds tested in follow-up screens were assayed at 11-point dilutions. Cells were incubated for 48 hours, followed by addition of 3 µL of CellTiter-Glo (Promega). After a 15 min incubation at room temperature, samples were analyzed for luminescence intensity using a ViewLux High-throughput CCD imager equipped with clear filters.
Potency is the fitted concentration of half-maximal effect.

| Structure (SMILES) | activity change, negative = cytotoxic | Potency |
| --- | --- | --- |
| S=P(N1CC1)(N1CC1)N1CC1 | 23.1% [at 92.7 µM] |  |
| NNC(=O)c1ccncc1 |  | inactive |
| O=C(O)C1CCCN(CCC=C(c2ccccc2)c2ccccc2)C1 (stereo not given) | 16.1% |  |
| COc1cccc(N(C)C(=S)Oc2ccc3c(c2)CCCC3)n1 |  | inactive |
| CCn1cc(C(=O)O)c(=O)c2cc(F)c(N3CCNCC3)nc21 |  | inactive |
| CCC(=O)O[C@]1(C(=O)SCF)[C@H](C)C[C@H]2[C@@H]3C[C@H](F)C4=CC(=O)C=C[C@]4(C)[C@@]3(F)[C@@H](O)C[C@@]21C |  | inactive |
| OC(Cn1cncn1)(Cn1cncn1)c1ccc(F)cc1F |  | inactive |
| CCOCC(O)COc1ccc(NC(=O)CC[S+](C)C)cc1 (stereo not given) |  | inactive |
| O=c1oc2c(O)c(O)cc3c(=O)oc4c(O)c(O)cc1c4c23 |  | inactive |
| NC(=O)c1cccc(N)c1 | 11% |  |
| CCN1CCCC1CNC(=O)c1cc(S(N)(=O)=O)ccc1OC (stereo not given) | 24.6% |  |
| N=C(N)c1ccc(OCCCCCOc2ccc(C(=N)N)cc2)cc1 | 4% |  |
| CN(C)CCc1c[nH]c2ccc(C[C@H]3COC(=O)N3)cc12 |  | inactive |
| CC1=C(C(=O)O)N2C(=O)[C@@H](NC(=O)C(N)c3ccccc3)[C@H]2SC1 (stereo not given in full) | 17.2% |  |
| CCCc1cc(C(N)=S)ccn1 |  | inactive |
| CNNCc1ccc(C(=O)NC(C)C)cc1 |  | inactive |
| CCN(C)C(=O)Oc1cccc([C@H](C)N(C)C)c1 |  | inactive |
| CO[C@@H]1[C@@H](OC(N)=O)[C@@H](O)[C@H](Oc2ccc3c(O)c(NC(=O)c4ccc(O)c(CC=C(C)C)c4)c(=O)oc3c2C)OC1(C)C |  | inactive |
| O=C(NCC1CN(c2ccc(N3CCOCC3=O)cc2)C(=O)O1)c1ccc(Cl)s1 (stereo not given) |  | inactive |
| CNCC[C@H](Oc1cccc2ccccc12)c1cccs1 | 8.38% |  |

| Structure (SMILES) | activity change, negative = cytotoxic | Potency |
| --- | --- | --- |
| CC(C)C1CCC(C(=O)N[C@H](Cc2ccccc2)C(=O)O)CC1 (stereo not given in full) |  | inactive |
| N[C@@H](Cc1ccc(O)c(O)c1)C(=O)O | 29.7% |  |
| CNS(=O)(=O)CCc1ccc2[nH]cc(C3CCN(C)CC3)c2c1 |  | inactive |
| COc1ccc2c(c1)c(CC(=O)OCC(=O)O)c(C)n2C(=O)c1ccc(Cl)cc1 | 17.7% |  |
| O=C(O)c1cc(=O)[nH]c(=O)[nH]1 | 32.5% |  |
| NC1(c2ccc(-c3nc4ccn5c(=O)[nH]nc5c4cc3-c3ccccc3)cc2)CCC1 |  | 18.7 µM (active) |
| CCn1cc(C(=O)O)c(=O)c2cc(F)c(N3CCN(C)CC3)cc21 |  | inactive |
| N[C@@H](C(=O)N[C@@H]1C(=O)N2C(C(=O)O)=C(Cl)CS[C@H]12)c1ccccc1 |  | inactive |
| Cc1onc(-c2ccccc2Cl)c1C(=O)N[C@@H]1C(=O)N2[C@@H]1SC(C)(C)[C@@H]2C(=O)O |  | inactive |
| CC1(C)[C@H](C(=O)O)N2C(=O)C[C@H]2S1(=O)=O | 23.1% |  |
| O=C(O)c1ccc(-n2nc(-c3ccccc3O)nc2-c2ccccc2O)cc1 | 0.643% |  |
| CC(C)OC(=O)C(C(=O)OC(C)C)=C1SC=CS1 | 8.46% |  |
| NC(N)=NC(N)=NCCc1ccccc1 |  | inactive |
| Cc1ncc([N+](=O)[O-])n1CCO |  | inactive |
| CS(=O)(=O)c1ccc([C@@H](O)[C@@H](CO)NC(=O)C(Cl)Cl)cc1 |  | inactive |
| CN1CCCC(n2nc(Cc3ccc(Cl)cc3)c3ccccc3c2=O)CC1 (stereo not given) | 12.8% |  |
| COCCCOc1cc(C[C@@H](C[C@H](N)[C@@H](O)C[C@H](C(=O)NCC(C)(C)C(N)=O)C(C)C)C(C)C)ccc1OC |  | inactive |
| CNS(=O)(=O)Cc1ccc2[nH]cc(CCN(C)C)c2c1 |  | inactive |
| COc1cc(NS(=O)(=O)c2ccc(N)cc2)nc(OC)n1 |  | inactive |
| CCN(CC)CCn1c(=O)c(Cc2ccc(OC)cc2)nc2ccccc21 | 17.9% |  |
